Data reported in PubChem BioAssay (Tox21).
Several values for one entry are separate records, joined by “and”; a condition that tells them apart may be missing. Identical values can stand only once. Results filed as inconclusive are left out. More than one record can exist for a structure, and the calls need not agree. Activity calls are given as the source filed them. Calls follow the shape of the full dose curve.

Assay: qHTS assay to identify small molecule agonists of H2AX - cell viability counter screen (AID 1224847); also: nearly all actives have a fitted effect of over 30% in size; as to activity change, negative = cytotoxicity: top concentration of the series differs between compounds
Conditions: CHO-K1 viability, CellTiter-Glo luminescence, 3 h; series mostly up to 70.9 µM; activity change, negative = cytotoxicity: at the top concentration
From the text: National Center for Advancing Translational Sciences [NCATS]
NIH Chemical Genomics Center [NCGC]
U.S. Environmental Protection Agency [EPA]
National Institutes of Environmental Health Sciences [NIEHS]
National Toxicology Program [NTP]
U.S. Food and Drug Administration [FDA]
HTRF phospho-H2AX (Ser139) assay (Cisbio Bioassays, US) enables the quantitative detection of the histone variant H2AX when phosphorylated on serine 139. When double-stranded DNA breaks, either by ionizing radiation or endogenous physiological processes, H2AX becomes phosphorylated at Ser139. This phospho-Ser139 serves as a sensitive biomarker for the detection of such breaks, localizing the site of DNA repair. So, HTRF phospho-H2AX Ser139 is a pertinent assay to study genome stability, the cell cycle, DNA repair, and it serves as a biomarker for cancer, and to understand aging. Wild type CHO-K1 cells were used to identify the inducers of Phospho-H2AX Ser 139 from the Tox21 compound collections. Also cytotoxicity of the Tox21 10K compound library against the CHO-K1 cell line was tested by measuring the cell viability using CellTiter-Glo assay (Promega, Madison, WI).
Tox21 Assay Protocol Summary:
The CHO-K1 cells suspended in culture medium containing 10% FBS were dispensed at 1000 cells/ 3 ul/well in 1536-well white wall/solid bottom plates (Greiner Bio-One North America, NC) using a Multidrop Combi (Thermo Fisher Scientific Inc., Waltham, MA). After the assay plates were incubated at 37C overnight, 23 nl of compounds at 15 concentrations (from 5-48 columns) or positive control (from 1 to 4 columns) were transferred to the assay plates using a Pintool station (Wako, San Diego, CA) into each well resulting in a final DMSO concentration of 0.76%. After 3hr incubation at 37C, 3 uL/well CellTiter-Glo luminescent cell viability reagent (Promega Corporation, Madison, WI) was added using a Flying Reagent Dispenser (FRD) (Aurora Discovery, CA). After incubation at room temperature for 30 min, the luminescence intensity was read using a ViewLux plate reader (PerkinElmer, Waltham, MA).
% is scaled to controls: 0 for no effect and ±100 for the full control effect; potency is read from the fitted curve at half-maximal effect.

| SMILES | activity change, negative = cytotoxicity | Potency |
| --- | --- | --- |
| Nc1c(Cl)cc(Cl)cc1Cl | 2.21% [at 154 µM] (inactive) |  |
| CC[C@H](c1ccc(O)cc1)[C@@H](CC)c1ccc(O)cc1 |  | 101 µM (active) and inactive |
| COc1ccc(CN2CCN(C(c3ccc(F)cc3)c3ccc(F)cc3)CC2)c(OC)c1OC |  | 49.2 µM (active) |
| CC(C)(C)C1CCC(CC2=C(O)c3ccccc3C(=O)C2=O)CC1 (stereo not given) | -8.6% (inactive) |  |
| CC(C)C(C)(C)C(C)(C)C(C)(C)S | 0.92% [at 154 µM] (inactive) |  |
| O=C(OCC(COC(=O)c1ccccc1)(COC(=O)c1ccccc1)COC(=O)c1ccccc1)c1ccccc1 | 4.34% [at 154 µM] (inactive) |  |
| Cc1cc(O)c2ccccc2c1O |  | 5.52 µM (active) |
| CC(NN)c1ccccc1 (stereo not given) | -4.32% [at 31.6 µM] (inactive) |  |
| COc1cc(/C=C/C(=O)O[C@H]2CC[C@]34C[C@]35CC[C@]3(C)[C@@H]([C@H](C)CCC=C(C)C)CC[C@@]3(C)[C@@H]5CC[C@H]4C2(C)C)ccc1O | -1.17% (inactive) |  |
| COC(=O)c1cc(Cl)ccc1OC | 6.29% (inactive) |  |
| CO[Si](CCCNc1ccccc1)(OC)OC | 1.65% [at 154 µM] (inactive) |  |
| C[C@@H]1C[C@H]2[C@@H]3CCC4=CC(=O)C=C[C@]4(C)[C@@]3(Cl)[C@@H](O)C[C@]2(C)[C@@]1(OC(=O)c1ccco1)C(=O)CCl | 9.33% (inactive) |  |
| CCCC(c1cc(C(C)(C)C)c(O)cc1C)c1cc(C(C)(C)C)c(O)cc1C |  | 25.6 µM (active) |
| Cn1cc(C(=O)[C@@H]2CCc3nc[nH]c3C2)c2ccccc21 | -3.81% (inactive) |  |
| CN(C)C(=O)C1(N2CCCCC2)CCN(CC[C@@]2(c3ccc(Cl)c(Cl)c3)CN(C(=O)c3ccccc3)CCO2)CC1 |  | 52.9 µM (active) |
| CC(=O)S[C@@H]1CC2=CC(=O)CC[C@]2(C)[C@H]2CC[C@@]3(C)[C@@H](CC[C@@]34CCC(=O)O4)[C@H]12 | 5.77% [at 154 µM] (inactive) |  |
| CCCCCCCCn1sc(Cl)c(Cl)c1=O |  | 8 µM (active) |
| OCCCCCCCCCCCCBr |  | 102 µM (active) |
| CCCCCCOC(=O)c1ccc(O)cc1 |  | 89.9 µM (active) and 101 µM (active) |
| CCCCCCCCCCCC[N+](C)(C)CCCCCCCCCCCC |  | 28.4 µM (active) |

| SMILES | activity change, negative = cytotoxicity | Potency |
| --- | --- | --- |
| C1CCCC1 | 3.81% [at 154 µM] (inactive) |  |
| CC1=NC(C)OC1C (stereo not given) | -1.19% [at 154 µM] (inactive) |  |
| Fc1ccc([C@@H]2CCNC[C@H]2COc2ccc3c(c2)OCO3)cc1 | -6.6% (inactive) |  |
| Cc1ccc(-n2nc(C(C)(C)C)cc2NC(=O)Nc2ccc(OCCN3CCOCC3)c3ccccc23)cc1 | 4.37% (inactive) |  |
| CC(C)(C)C(=O)OCOC(=O)[C@@H]1N2C(=O)[C@@H](NC(=O)[C@H](N)c3ccccc3)[C@H]2SC1(C)C | 1.55% (inactive) |  |
| CCOc1ccc2nc3cc(N)ccc3c(N)c2c1 | 4.89% (inactive) |  |
| COC(=O)C1=C(C)NC(C)=C(C(=O)OCCc2ccc(N3CCN(C(c4ccccc4)c4ccccc4)CC3)cc2)C1c1cccc([N+](=O)[O-])c1 (stereo not given) | 1.06% (inactive) |  |
| CC(C)(C)c1ccc(C(=O)O)cc1 | -4.22% [at 154 µM] (inactive) |  |
| Cc1onc(-c2ccccc2Cl)c1C(=O)N[C@@H]1C(=O)N2[C@@H]1SC(C)(C)[C@@H]2C(=O)O | 0.274% (inactive) |  |
| CCCC1O[C@@H]2C[C@H]3[C@@H]4CCC5=CC(=O)C=C[C@]5(C)[C@H]4[C@@H](O)C[C@]3(C)[C@]2(C(=O)CO)O1 (stereo not given in full) | -5.61% [at 154 µM] (inactive) |  |
| N#CSc1ccc(N)c([N+](=O)[O-])c1 | -7.2% [at 154 µM] (inactive) |  |
| Cc1cc(CCN2CCN(c3nsc4ccccc34)CC2)cc2c1NC(=O)CC2(C)C |  | 113 µM (active) |
| CCC1=C[C@@H]2CN(C1)Cc1c([nH]c3ccccc13)[C@@](C(=O)OC)(c1cc3c(cc1OC)N(C)[C@H]1[C@@](O)(C(=O)OC)[C@H](OC(C)=O)[C@]4(CC)C=CCN5CC[C@]31[C@@H]54)C2 | 4.39% (inactive) |  |
| Oc1cccc2cc3cccc(O)c3c(O)c12 | -3.89% [at 154 µM] (inactive) |  |
| CC(C)(C)NC(=O)[C@@H]1C[C@@H]2CCCC[C@@H]2CN1C[C@@H](O)[C@H](Cc1ccccc1)NC(=O)[C@H](CC(N)=O)NC(=O)c1ccc2ccccc2n1 |  | 51.2 µM (active) |
| CC/C(=C(\c1ccc(O)cc1)c1ccc(OCCN(C)C)cc1)c1ccccc1 |  | 90 µM (active) |
| CCCCCCCCOc1ccccc1C(=O)Nc1ccc(C(=O)OCC[N+](C)(CC)CC)cc1 |  | 24.7 µM (active) |
| O=[N+]([O-])c1cc([N+](=O)[O-])c2ccc(S(=O)(=O)O)cc2c1O | 0.734% [at 154 µM] (inactive) |  |
| Nc1ccccc1O | -8.34% [at 154 µM] (inactive) |  |
| CCCCCOC(=O)CCCC | -8.71% [at 154 µM] (inactive) |  |
